Sampled rows, rich in hits. Any-hit rate of the full collection: about 22%.
Cycloheximide cs – affects cycloheximide protein synthesis inhibition readout, counter-screen. cell reporter, cycloheximide protein synthesis inhibition counterscreen. max response, %. actives 12% (n = 300,000). AID 2314; in the data active = max response mostly above about 13%, no sharp cut-off; inactive = mostly below about 14%; note: read at 38.3 µM for the half of the compounds with a filed dose; 0% is about no effect
Shiga inhibitor – Shiga toxin inhibition. Vero cells, Shiga toxin protein synthesis inhibition reporter. inhibition, % at 38.7 µM. actives 9.2% (n = 290,000). AID 2315; in the data active = inhibition mostly above about 28%, no sharp cut-off; inactive = mostly below about 43%; note: 0% is about no effect
Pf growth 96h – inhibits malaria parasite growth, 96 h; P. falciparum luciferase reporter growth, 96 h; Potency, µM (titrated, usually from 28.7 µM), without a hit: at the top dose activity change, negative = inhibition, actives largely listed as inhibitors; actives 6.9% (n = 320,000); AID 504834; note: potency is the fitted concentration of half-maximal effect; % is set by controls: 0 for no effect and ±100 for the full control effect
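96 h incubation, 37 C, 5% CO2, of luciferase-reporter P. falciparum-infected RBCs (2% hematocrit, 0.05% parasitemia final) with test compounds; endpoint luminescence.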
LmPK inh – LmPK (Leishmania mexicana) enzyme inhibition; Q27686; purified LmPK, Kinase-Glo ATP luminescence, 1 h; Potency, µM (titrated, usually from 57.5 µM), without a hit: at the highest dose activity change, negative = inhibition, usual class: inhibitors; actives 0.37% (n = 290,000); AID 1721; note: potency is the fitted concentration of half-maximal effect; % is set by controls: 0 for no effect and ±100 for the full control effect
Target sequence (Q27686 whole entry, looked up): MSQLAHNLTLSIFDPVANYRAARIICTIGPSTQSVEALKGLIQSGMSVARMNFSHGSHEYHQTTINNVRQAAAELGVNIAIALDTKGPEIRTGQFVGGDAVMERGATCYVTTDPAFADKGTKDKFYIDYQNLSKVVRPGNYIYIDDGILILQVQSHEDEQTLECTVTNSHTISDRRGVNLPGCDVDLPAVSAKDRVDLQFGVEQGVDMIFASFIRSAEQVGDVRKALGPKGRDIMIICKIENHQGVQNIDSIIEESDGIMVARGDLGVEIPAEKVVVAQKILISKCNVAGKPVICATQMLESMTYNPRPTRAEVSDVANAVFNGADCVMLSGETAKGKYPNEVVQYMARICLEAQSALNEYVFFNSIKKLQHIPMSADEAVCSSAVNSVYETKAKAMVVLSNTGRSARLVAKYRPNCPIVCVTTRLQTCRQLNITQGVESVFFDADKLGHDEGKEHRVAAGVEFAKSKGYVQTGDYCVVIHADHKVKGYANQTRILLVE
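Kinase-Glo luminescence read after 1 h RT reaction of 0.1 nM LmPK with 0.5 mM PEP and 0.1 mM ADP. Activity scaled between uninhibited and enzyme-free controls.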
Pf growth 48h – inhibits P. falciparum growth in the first generation, 48 h; P. falciparum luciferase growth in erythrocytes, 48 h; Potency, µM (titrated, usually from 28.7 µM), inactives show at the highest dose activity change, negative = inhibition, actives largely listed as inhibitors; actives 5.9% (n = 310,000); AID 504832; note: potency is the fitted concentration of half-maximal effect; % is set by controls: 0 for no effect and ±100 for the full control effect
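Cell-based growth assay: transgenic P. falciparum expressing firefly luciferase, cultured in red cells within RPMI 1640 containing 0.5% w/v Albumax, 24 mM bicarbonate and gentamycin. A drop in luciferase activity indicates inhibition.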
Numbers without * were called inactive; i = inactive; ? = inconclusive; . = no result given; [ ] = remark or other dose. Unless noted, calls come from the whole dose curve; as a rule, active = well fitted inhibition curve with a large enough effect; inconclusive = small, poorly fitted or top-dose-only effect, or another doubt; inactive = no such curve, though single readings can be large or run the other way.

SMILES	Cycloheximide cs	Shiga inhibitor	Pf growth 96h	LmPK inh	Pf growth 48h
CSCC[C@H](NC(=O)[C@@H]1Cc2ccccc2CN1)C(=O)NC[C@H]1CC[C@H](C(=O)O)CC1	-3	1	7%	-7%	-9%
Cc1ccc(CN2CCN(Cc3cccc4c3OCO4)CC2CCO)cc1 (configuration not stated)	-3	-5	?	3%	-27%
Cc1cc(C)c(O)c(-c2cc(C(=O)Nc3ccc(S(=O)(=O)N4CCOCC4)cc3)[nH]n2)c1	-4	-10	.	-7%	5.9µM*
O=C(Cn1c(=O)oc2ccccc21)NCC1COc2ccccc2O1 (configuration not stated)	-4	-5	18%	-4%	3%
COc1ccc(NC(=O)CSc2nnnn2C2CC2)cc1S(=O)(=O)N1CCOCC1	.	.	?	.	-19%
Cc1ccccc1NC(=O)C1CCCN(c2ncnc3onc(-c4ccc(F)cc4)c23)C1 (configuration not stated)	-4	14	20%	6%	9.3µM*
O=C(Cn1nc(C(=O)O)c2ccccc2c1=O)Nc1cccc(S(=O)(=O)N2CCCC2)c1	.	.	-1%	.	17%
COCCN(C(=O)c1csnn1)C(C(=O)NC1CCCCC1)c1ccccc1 (configuration not stated)	-3	-3	16%	6%	19%
Cc1cc(S(=O)(=O)NCC(c2ccc3c(c2)OCO3)N2CCOCC2)ccc1F (configuration not stated)	.	.	15µM*	.	?
COc1ccc(C(=O)CSc2nnc(-c3cc4ccccc4cc3O)n2Cc2ccco2)cc1	7	7	-1%	3%	2.3µM*
CCOc1cccc(NC(=O)C2CC(=O)N(C)C(=Nc3ccccc3)S2)c1 (configuration not stated)	-5	-13	3.7µM*	6%	?
CCOc1ccc(C(=O)N2CCN(c3ccccn3)CC2)cc1	-2	-7	-18%	-7%	18%
O=C(CN1C(=O)COc2ccccc21)N1CCN(C2CCCCC2)CC1	-4	-3	-6%	-2%	-7%
Cc1cccc(OCC(O)CN2CCN(c3ccccn3)CC2)c1C (configuration not stated)	-2	-1	45%	-3%	35%
O=C(N/N=C/c1cccc(NC(=O)c2ccc(Cl)cc2)c1)c1ccc(O)cc1	60*	85*	?	-3%	138%
CCCC[C@]12Cc3cc(OC)c(OC)cc3C(O1)c1c(cc(-c3ccccc3)oc1=O)O2	-1	i	1.5µM*	-5%[11.5 µM]	?
CC(Oc1cccc(Cl)c1)C(=O)N(C)CC(=O)Nc1ccc(N2CCOCC2)cc1 (configuration not stated)	.	.	3%	.	13%
COc1cc(C)nc(-c2csc(C)n2)n1	10	14	?	-3%	?
COC(=O)Nc1ccc(NC(C)=O)cc1	-2	-3	47%	-1%	13%
CCN(C(=O)c1ccco1)c1nnc(-c2cccnc2)s1	34*	75*	?	-5%	61%
O=C(O)CNC(=O)CCCn1nnc2ccccc2c1=O	-2	9	67%	3%	3%
CCOc1ccc(-c2c(C(=O)N/N=C/c3cccnc3)nnn2-c2nonc2N)cc1	-2	-7	1%	-3%	22%
CCC(Oc1ccc(C)cc1)C(=O)Nc1ccccc1C(=O)N1CCOCC1 (configuration not stated)	-4	-5	4%	-3%	-2%
CN1CCc2c(sc3nc(NN)n(Cc4ccccc4)c(=O)c23)C1	8	-3	2.1µM*	-18%	3.7µM*
C=CCNC(=O)c1ccc(Cn2cc(C(F)(F)F)ccc2=O)cc1	0	-5	86%	1%	?
SMILES	Cycloheximide cs	Shiga inhibitor	Pf growth 96h	LmPK inh	Pf growth 48h
O=C(C1=C[C@H](C2CCCCC2)C[C@H](OCCCCO)O1)N1CCN(Cc2ccc3c(c2)OCO3)CC1	-3	-7	5.9µM*	10%	12µM*
CC(Sc1nc2ccccc2c(=O)n1C)C(=O)N(C)C1CCCCC1 (configuration not stated)	.	.	?	.	1.9µM*
O=C(NC1CCCC1)c1cc(-c2cccs2)on1	57*	182*	51%	-3%	260%
CCOc1ccc(OCc2ccc(C(=O)NCC3CCCO3)o2)cc1 (configuration not stated)	21	30	.	6%	-9%
COc1ccc(/C=C/C(=O)NC(=S)Nc2ccccc2)cc1OC	5	18	16%	-1%	15%
CC(C)c1ccccc1NC(=O)Nc1ccc(F)cc1F	9.9*	23	3%	1%	-23%
COc1cc(C(=O)OC2CCOC2=O)cc(Cl)c1OC (configuration not stated)	-10	5	42%	1%	32%
COc1cccc(CCNC(=O)CCc2nnc(-c3cc(C)oc3C)o2)c1	-1	-2	-16%	0%	-15%
Nc1c(C(=O)CSc2n[nH]c(-c3ccccc3)n2)c(=O)[nH]c(=O)n1C1CC1	.	.	1%	.	2%
CC(C)C(=O)NC(c1ccc([N+](=O)[O-])cc1)c1c(O)ccc2ccccc12 (configuration not stated)	-2	-8	2.6µM*	1%	1.9µM*
CC(CC(=O)Nc1ncc([N+](=O)[O-])s1)c1ccccc1 (configuration not stated)	26*	87*	101%	10%	3%
CN(C(=O)c1nc(-c2ccccc2)n(-c2ccccc2)n1)C1CCS(=O)(=O)C1 (configuration not stated)	-8	-9	2%	1%	-1%
Cc1ccccc1CS(=O)(=O)Cc1ccc(C(=O)NC2CCCCC2)o1	-3	-7	?	5%	8%
CCOCCCNC(=O)CCNS(=O)(=O)c1ccc(C)cc1	-2	-10	9.3µM*	2%	5%
C#CCOCCOCCOCCNc1nc(N2CCN(C(=O)CCCCCCCCCCNC(=O)[C@H](CCCCN)n3cc(CCCC(=O)O)nn3)CC2)nc(N2CCN(C(=O)CCCCCCCCCCNC(=O)[C@H](CCCN=C(N)N)n3cc(C[C@@H](C)CC)nn3)CC2)n1	.	.	13µM*	.	10µM*
N#Cc1c2n(c(=S)n(-c3ccccn3)c1=O)CCCCC2	16*	25	8%	2%	12%
Cn1c(=O)[nH]c(=O)c2c1nc(NCCCO)n2Cc1ccc(F)cc1	16	79*	2%	-8%	-4%
COc1ccc(C)cc1N(C(=O)COc1cccc(F)c1)c1nc2ccccc2s1	11	13	?	-2%	0.74µM*
CC(C)(C)NC(=O)NC(=O)CSc1nnc(COc2ccccc2Cl)o1	15*	40	.	-2%	25%
O=C(CSc1ccc(-c2ccco2)nn1)N1CCCCC1	61*	62*	12%	-6%	40%
O=C(c1cc(COc2ccc(F)cc2F)on1)N1CCN(C(=O)c2ccco2)CC1	8	-5	-22%	-11%	3%
O=C(Nc1cccc(-n2cnnn2)c1)c1ccc(OC(F)(F)F)cc1	-3	-11	-4%	6%	0%
COc1cccc(/C=N/Nc2ncnc(Cl)c2N)c1O	55*	40*	2.6µM*	-2%	1.7µM*
CCOc1ccc(C(=O)Nc2ccc(S(=O)(=O)N3CCOCC3)cc2)cc1OCC	12	-2	?	1%	?
COc1ccc(-c2cc(C(F)(F)F)nc(SCC(N)=O)n2)cc1	5	-7	-18%	-6%	-3%
CC(C)C1CC(CCN)(Cc2ccccc2)CCO1 (configuration not stated)	-2	-14	-9%	2%	?
CC(=O)N1CCN(C(=S)Nc2ccc(SC(F)F)cc2)CC1	1	-13	6%	0%	2%

Assay outcomes (PubChem)
